Pf Dd2 growth: qHTS Primary assay for Inhibitors of Plasmodium falciparum Dd2 growth in vitro. AID 1347417, 2020. 4.3% of 120,000 active. P. falciparum Dd2 growth, SYBR Green, 72 h. Potency, µM (titrated, usually from 28.9 µM), without a hit: at the highest dose activity, negative = inhibition, usual class: inhibitors; active = well fitted inhibition curve with a large enough effect;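 note: plate controls were DMSO vehicle for no effect and reference drug for full effect; nearly all actives have a fitted effect of over 65% in size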
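Infected erythrocytes (Dd2, 0.3% parasitemia, 2.5% hematocrit final) are added to compound in RPMI-1640/Albumax II medium, grown 72 h at 37C in low oxygen, then lysed with saponin/Triton-X containing SYBR Green and read by fluorescence.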
An asterisk follows results filed as active; i = inactive; [ ] = another dose, or the depositor's remark. The full list was thinned out, with hits kept by preference. Potency is the fitted concentration of half-maximal effect.

SMILES | Pf Dd2 growth
COC(=O)C1=CN(CC(=O)Nc2ccccc2OC)S(=O)(=O)N=C1C | 2%
CCc1ccc(NS(=O)(=O)c2ccc3[nH]cc(C(=O)NCCc4ccccc4)c(=O)c3c2)cc1 | -13%
C#CCOc1cccc(CN2CCN3C(=O)CN(C)C(=O)C3C2)c1 (stereo not given) | -9%
O=C(CSc1ccncc1)N1CCN2C(=O)N(Cc3ccccc3)C(=O)[C@H]2C1 | i
CN1CCCN(C[C@@H]2CN(C(=O)C3(Cn4cccn4)CC3)C[C@@H]2CO)CC1 | -4%
COCCOc1ccc2c(n1)CCN(C(=O)c1ccnn1C)C2 | 42%
O=C1CCCN1CCCN1C(=O)[C@@H]2C[C@@H](O)CN2C2(CN(Cc3ccoc3)C2)C1=O | 9%[44.1 µM]
O=C(NCc1cccs1)c1ccc(CSc2nc3ccncc3n2Cc2cccc(F)c2)cc1 | 8.9µM*
O=c1[nH]ccn1C1CCN(Cc2ccc(OC(F)(F)F)cc2)CC1 | -22%[44.1 µM]
CCOC(=O)CC(NC(=O)CCc1c(C)nc2c(c(C)nn2-c2ccc(C)c(C)c2)c1C)c1ccc(C)cc1 (stereo not given) | 4.5µM*
CN(CCc1nc2ccc(Cl)cc2[nH]1)c1cc(C2CC(O)C2)nc(N)n1 (stereo not given) | i
Cc1c(F)cccc1NC(=O)N1CC(c2nnc(-c3ccncc3)o2)C2(CCOCC2)C1 (stereo not given) | i
CC(C(=O)NCc1cc(F)ccc1F)C1CCOCC1 (stereo not given) | 1%
COCCOC1CN(C2CCN(C(=O)c3ccc(C)nc3)CC2)C12CCCCC2 (stereo not given) | i
CN1C(=O)CCC2(CNC(=O)NC3CCCC3)CCC=C12 (stereo not given) | 21%
OC[C@@H]1O[C@H](CN(Cc2cccc(Cl)c2)Cc2cccc(Cl)c2)C(N2CCOCC2)[C@@H]1O (stereo not given in full) | i
COc1ccc(-c2nc(C(C)C)nc3c2CN([S+](=O)([O-])c2cccc(C(F)(F)F)c2)CC3)cc1 | i
CCCn1c(COc2cccc(C)c2)nc2ccccc21 | -26%
Cc1ccc(C)c(N2CCN(CCCNC(=O)Cn3c(-c4cccs4)cc4ccccc43)CC2)c1 | 7.9µM*
CNC(=O)c1c(NC(=O)/C=C/c2ccccc2)sc2c1CCC2 | -17%
COc1ccc(-c2cnc([C@@H]3COCCN3)[nH]2)cc1 | i
O=C(c1ccc(-n2ccnc2)cc1)N1CCC(c2[nH]ncc2-c2ccccc2)CC1 | -14%
Cc1cc(C(=O)N2C[C@@H](C)[C@@](C)(O)C2)cc(S(N)(=O)=O)c1C | -5%
O=C(N[C@@H]1CN(Cc2ccc(F)cc2F)C[C@H]1CO)c1ccccc1 | 10µM*
Cn1ccc2c(-c3cc(NCCO)nc(N)n3)ccnc21 | 0%
SMILES | Pf Dd2 growth
Cc1ccc(CN2CCC(CNC(=O)NC(C)C)C2)cc1C (stereo not given) | 8.9µM*
Cc1ccc(C(=O)NCCn2ccn3nc(-c4cc(C)ccc4C)cc3c2=O)cc1 | i
CSc1cccc(NC(=O)Cn2c(Nc3cc(C)cc(C)c3)nc(C)cc2=O)c1 | -10%
COc1ccc(NC(=O)N2CCCCC2c2nc(C3CC3)n[nH]2)cc1 (stereo not given) | -1%
CC(=O)NC1(C)CCN(Cc2ccc(-c3ccc(N4CCOCC4)cc3)cc2)C1 (stereo not given) | -21%[44.1 µM]
O=[S+]1([O-])NCC2(CCN(CC3CCCCC3)C2)Nc2ccccc21 (stereo not given) | 4.5µM*
Cc1ocnc1C(=O)N1CCC2(CC1)c1nc[nH]c1CCN2S(C)(=O)=O | 11%
COc1cc2c(=O)c(S(=O)(=O)c3ccc(F)cc3)cn(Cc3ccccc3C)c2cc1OC | 11µM*
COc1ccc(CN(C(=O)c2ccco2)c2ccc(CC(=O)NCCc3ccccc3)cc2)cc1 | 4µM*
CC(=O)N[C@H]1CN(C(=O)c2ccccc2C(F)(F)F)C[C@@H]1C1CC1 | -6%
CCCS(=O)(=O)N1CC[C@@H]2COCCN(Cc3ccccc3)[C@@H]2C1 | -18%
COc1ccc(OCC2c3cc(OC)c(OC)cc3CCN2C(=O)COc2ccc(Cl)cc2Cl)cc1 (stereo not given) | 10µM*
CCc1cccc(NC(=O)Cn2c(N(C)Cc3ccccc3)nc(C)cc2=O)c1 | i
CCOc1cccc(CNC(=O)C2CCCCC(=O)N2Cc2cccc(OC)c2)c1 (stereo not given) | -6%
Cc1cnc(CCNS(=O)(=O)c2cccc(F)c2)n1C(C)C | -8%
CC(C)C(=O)NCC12CCCC=C1NC(=O)CC2 (stereo not given) | -10%
Nc1ccsc1C(=O)N1CCC2(CCC(=O)N(CC3CCCO3)C2)CC1 (stereo not given) | -12%
CCn1c(CN2CCOCC2)nc2cc(NC(=O)c3ccc([N+](=O)[O-])cc3)ccc21 | -2%
CC1=C[C@@H](CN2CCN(CCO)CC2)[C@H](C(C)C)C[C@H]1Cc1nnc(C)o1 | i
COc1ccc(C(=O)NCc2nnc3ccc(-c4ccc(Cl)cc4)nn23)cc1OC | i
COc1cccc(OC)c1C(=O)Nc1nc2c(s1)CCc1ccccc1-2 | 21%
COc1ccc([C@H]2C[C@@H](O)[C@@H](O)[C@@H]2NS(=O)(=O)c2ccc(C(F)(F)F)cc2)cc1 | i
COc1ccc(-c2nc3c([nH]2)CN(S(=O)(=O)N2CCCC2)CC3)cn1 | -22%
NC(=O)Cn1ccc2cc(OCC3CCN(C(=O)COc4ccccc4)CC3)cnc21 | -32%[44.1 µM]
CCOCCOc1cccc(C(=O)N2C[C@H](C3CC3)[C@@H](N)C2)c1 | -8%
SMILES | Pf Dd2 growth
O=C(Cc1c(F)cccc1Cl)N1CCN(c2cc(-c3ccccc3)[nH]n2)CC1 | -2%
COc1cccc(CC(=O)NC2CCCN(c3cc(-c4ccc(F)cc4)[nH]n3)C2)c1 (stereo not given) | i
Cc1ccc(CN2CCOc3ccc(C(=O)NCc4ccccc4F)cc3C2)o1 | i
CCS(=O)(=O)c1ncc(N(Cc2ccccc2)Cc2ccco2)c(C(=O)Nc2ccc(C)c(C)c2)n1 | 5µM*
COCc1nc(C2CC(=O)N(C3CCCCC3)C2)no1 (stereo not given) | 13%
CCc1nc2c(c(-c3ccc(O)cc3)n1)CCN(C(=O)c1ccc(F)cc1)CC2 | i
O=C(c1ccc2c(c1)N(Cc1ccc(Cl)cc1)C(=O)c1ccccc1S2(=O)=O)N1CCN(Cc2ccccc2)CC1 | i
CNC(=O)c1ccc(CN2CCCC(CCc3ccccc3C(F)(F)F)C2)o1 (stereo not given) | 7.9µM*
O=C(Cc1c[nH]c2ccccc12)N1CCCN(c2cc(-c3ccc(Cl)cc3)[nH]n2)CC1 | -27%
O=C(Nc1ccc(F)cc1)c1csc2c1CCCCC2 | -7%
Cc1ccc(-n2ncc(C(=O)Nc3ccc4c(c3)OCO4)c2C2CCN(C(=O)OC(C)(C)C)CC2)cc1 | -18%
O=C(NCc1ccc(F)cc1)c1nc(-c2cc(Cl)cc(Cl)c2)c2ccccn12 | 10µM*
COCCNC(=O)c1ccc2c(c1)N(C)C(CC(=O)N1CCC(N)CC1)CO2 (stereo not given) | -1%
COc1ccc(-c2nc(C(C)C)nc3c2CN([S+](=O)([O-])c2cccc(OC)c2)CC3)cc1 | i
CC(C)c1ccc(NC(=O)c2ccc(F)c(S(=O)(=O)N3CCN(c4ccccc4F)CC3)c2)cc1 | i
CC(=O)c1ccc(C(=O)N2CCCC(C(=O)c3cccc(C(F)(F)F)c3)C2)s1 (stereo not given) | -21%
O=C(C1CCC(CNS(=O)(=O)c2cccs2)CC1)N1CCN(c2ccc(Cl)cc2)CC1 (stereo not given) | 13µM*
CN(Cc1ccccc1)C(=O)C[C@@H]1c2nc(NC(=O)CC(C)(C)C)sc2C[C@@H]2[C@](C)(CO)[C@H](O)CC[C@]21C | i
COc1ccc(CC(=O)NC2CCCc3c2[nH]c2ccccc32)cc1OC (stereo not given) | -14%

Source: PubChem
